Our source for the inhibition values is PubChem BioAssay AID588335 (The Scripps Research Institute Molecular Screening Center, 2011).

Among all 360,000 compounds or so, about 4,500 (1.2%) were called active. Cut-off read from the data, not from the text of the source: active = inhibition above about 30%; inactive = the rest. Only a selection was taken, and actives are over-represented in it overall.

The test in a line: inhibition of GDH and TPI enzymes – biochemical, absorbance, full deck, artefact control for M. tuberculosis FBA inhibitor project, primary screen (AID 588335).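 Note: 0% = DMSO wells and 100% = wells lacking the enzyme.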 As to conditions: GDH-TPI coupled enzyme counterscreen, NADH absorbance; at 4.8 µM; stronger effect = higher value.
As to `COCCn1cnnc1SCC(=O)Nc1cccc(S(=O)(=O)N2CCCCC2)c1`, the inhibition is -5.42% (inactive).
Under `CSc1ccc(/C=C2\NC(=O)NC2=O)cc1` stands 27.3% (inactive); under `CNC(=O)/C(=C\C=C\c1ccccc1)NC(=O)c1ccc([N+](=O)[O-])cc1`, 39.1% (active).
Under `CC(C)(C)c1ccc(NC(=O)COC(=O)CCc2nc3ccccc3c(=O)[nH]2)cc1` stands 3.69% (inactive); under `Cn1c(=O)c2c(-c3cccc(Br)c3)c(C#N)c(N)nc2n(C)c1=O`, 32.1% (active); under `CC(Sc1cccc[n+]1[O-])C(=O)Nc1cccc(S(=O)(=O)N2CCOCC2)c1` (stereo not given), 0% (inactive).
`Cc1ccc(/C=N/NC(=O)COc2ccccc2-c2ccccc2)cc1`: the inhibition was 5.68% (inactive).
Turning to `Cc1ccc(NC(=O)c2cnc(SCC(=O)NCC3CCCO3)n(C)c2=O)cc1` (stereo not given), the inhibition was 33.3% (active).
For `COc1ccc(/C=C/C(=O)NC(=S)NN2CCCCC2c2cccnc2)cc1` (stereo not given), the inhibition is 10.5% (inactive).
Take `CC1(C)CC(=O)C/C(=N\NC(=O)c2cccs2)C1`: the inhibition was 17.8% (inactive).
The same measure for `CC1CN/C(=C\C(=O)c2ccc(Br)cc2)C(=O)N1` (stereo not given): 33.3% (active).
Under `Cc1occc1C(=O)N/N=C/c1ccc(-c2cccc([N+](=O)[O-])c2)o1` stands 34% (active).
As to `COc1ccc(NC(=O)CCCNC(=O)Cn2cnc3sc4c(c3c2=O)CCCC4)cc1OC`, the inhibition was 4.67% (inactive).
Under `Cc1ccc(S(=O)(=O)N2CCOCC2)cc1C(=O)NC(=S)N(Cc1ccccc1)C(C)C` stands -2.59% (inactive); under `O=C(/C=C/c1ccco1)NC(=S)Nc1ccccc1Br`, 35.7% (active).
Turning to `Cc1ccc(/C=N/NC(=O)c2cc3ccccc3cc2O)o1`, the inhibition was 34.5% (active).
With `CCOC(=O)c1sc(-c2cccc([N+](=O)[O-])c2)cc1N`, the inhibition was 5.1% (inactive).
The same measure for `O=C(CNC(=O)c1cccnc1)N/N=C/c1cc(Br)c(O)c(Br)c1`: 42% (active).
As to `COc1ccc(C(=O)COC(=O)c2nn(C)c(=O)c3ccccc23)c(OC)c1`, the inhibition is -0.9% (inactive).
On to `C[C@H](NC(=O)C1CCN(S(=O)(=O)c2ccccc2)CC1)C(=O)NCc1ccccc1`, for which the inhibition was -5.08% (inactive).
Under `CC1CC(=NNC(=O)C2COc3ccccc3O2)CC(C)(C)C1` (stereo not given) stands -8.18% (inactive); under `COC(=O)C(c1ccccc1)N1CCCCCC1` (stereo not given), -4.27% (inactive); under `O=C(CN1C(=O)S/C(=C\c2ccccc2Cl)C1=O)NC1C=CS(=O)(=O)C1` (stereo not given), 35.4% (active).
The same measure for `CCOc1ccc(CN(C)C(=O)c2ccc(=O)[nH]c2)cc1`: 1.51% (inactive); for `CCOc1ccc(C(=O)NCC(=O)N2CCCCCCC2)cc1OCC`: -2.14% (inactive).
Under `COC(=O)c1cc(S(=O)(=O)N2CCC(C(N)=O)CC2)oc1C` stands 0.74% (inactive); under `O=C(O)CCn1cc(/C=C/C(=O)c2ccc(Cl)cc2)c(-c2cccc(Br)c2)n1`, 43.8% (active).
As for `CCN(C(=O)COC(=O)c1cc(S(=O)(=O)N2CCc3ccccc32)ccc1OC)C1CCS(=O)(=O)C1` (stereo not given), the inhibition is -2.55% (inactive).
Consider `CC(C)(C)c1csc(NC2=NS(=O)(=O)c3ccccc32)n1`, for which the inhibition is 36.1% (active).
Consider `CCOc1ccccc1-c1cc(C(=O)N/N=C(\C)c2cccnc2)c2ccccc2n1`, for which the inhibition is 19.2% (inactive).
The same measure for `O=C(N/N=C\c1ccc(-c2ccc(Cl)c(Cl)c2)o1)C(=O)N1CCCC1`: 14.3% (inactive).
In the case of `O=C(CC(=O)c1cccnc1)c1ccccc1`, the inhibition is 31.5% (active).
Under `O=C(O)CCn1cc(C=C2C(=O)NC(=S)NC2=O)c(-c2cccc(Br)c2)n1` stands -11.4% (inactive); under `Cc1ccccc1N1CC(C(=O)Nc2ccc3c(c2)OCO3)CC1=O` (stereo not given), 7.55% (inactive); under `O=C(Nc1cccc(F)c1)[C@@H]1CCCN1`, -7.69% (inactive).
As for `CC(C)=CCCC(C)CN1CCC(n2nccc2NC(=O)c2ccccc2)CC1` (stereo not given), the inhibition was -14.4% (inactive).
As to `CC(=O)n1cc([C@@H]2C=C(C(=O)N3CCN(Cc4ccc5c(c4)OCO5)CC3)O[C@H](OCc3ccc(CO)cc3)C2)c2ccccc21`, the inhibition is -1.76% (inactive).
Under `COc1ccc(CCNC2=CC(=O)CC(C)(C)C2)cc1` stands 4.76% (inactive); under `CC1(C)CC(=O)C=C(NCc2ccncc2)C1`, 0.7% (inactive).
Under `COc1ccc(/C=C2\N=C3CCCN3C2=O)cc1` stands 45.7% (active); under `CC1CCc2c(sc(NC(=O)c3ccc(Cn4cc(Br)cn4)o3)c2C(N)=O)C1` (stereo not given), 7.5% (inactive).
Under `COc1ccc(CCNC(=O)COC(=O)Cc2cccc(F)c2)cc1` stands -8.97% (inactive); under `O=C(CCNS(=O)(=O)c1ccc(Br)s1)NCc1ccccc1Cl`, -5.73% (inactive).
On to `Cn1c(CC(=O)NNC(=O)c2ccccc2F)nc2ccccc21`, for which the inhibition was -6.69% (inactive).
In the case of `CCN(CC)c1ccc(/C=N/NC(=O)CNC(=O)c2cccnc2)cc1`, the inhibition is 33.1% (active).
Turning to `COCCN(CCOC)c1nc(N)c2c(N)nc3c(c2c1C#N)CC(=O)N3Cc1ccc(Cl)cc1`, the inhibition was 13.7% (inactive).
In the case of `Cc1cccc(C)c1NC(=O)CNC(=O)c1ccc2c(c1)OCCO2`, the inhibition was -1.08% (inactive).
In the case of `CCOC(=O)c1c(/N=C/c2cc(C)ccc2O)sc2c1CCC2`, the inhibition was 9.89% (inactive).
Regarding `O=C(NNc1ccccc1Cl)C(O)(c1cccc(C(F)(F)F)c1)c1cccc(C(F)(F)F)c1`, the inhibition is 10.2% (inactive).
In the case of `CC1(Oc2ccc(Cl)cc2)CCN(Cc2csc3ccccc23)C1` (stereo not given), the inhibition was -8.04% (inactive).
The same measure for `N#CC1(Nc2ccc3c4c(cccc24)CC3)CCCCC1`: 18.6% (inactive); for `COc1ccc2sc(-c3ccc(N(C)C)cc3)c(-c3ccc4cc[nH]c4c3)c2c1`: 33.5% (active); for `CCn1c(SCC(=O)NC2CC2)nnc1-c1ccccc1OC`: -0.34% (inactive).
Under `CSc1nc2nc3c(c(=O)n2[nH]1)CCC3` stands 5.66% (inactive).
The same measure for `O=C(CNC(=O)Cc1ccccc1)NCC(=O)OCC(=O)c1ccccc1Cl`: 4.58% (inactive); for `Cc1[nH]n(C)c(=O)c1C(=O)c1c(-c2c(Cl)cccc2Cl)noc1C`: 10.3% (inactive); for `O=C(NCc1ccco1)/C(=C\c1cccc([N+](=O)[O-])c1)NC(=O)c1ccco1`: 16.8% (inactive).
For `O=C(N/N=C/c1ccc(O)cc1)/C(=C/c1ccc([N+](=O)[O-])cc1)NC(=O)c1ccccc1`, the inhibition was 39% (active).
`CC1CCN(C(=O)Cn2cc(C(=O)c3ccco3)c3ccccc32)CC1`: the inhibition was 21.1% (inactive).
As for `COc1cc(OC)c(NS(=O)(=O)c2cn(C)cn2)cc1Cl`, the inhibition was -9.45% (inactive).
Turning to `COc1cc(NC(=O)C2=CC(c3ccc(C)cc3)=NS(=O)(=O)N2C)cc(OC)c1OC`, the inhibition was 27.7% (inactive).
As for `COc1ccc(CC(=O)Nc2cc(S(=O)(=O)N3CCCCC3)ccc2N2CCN(C)CC2)cc1`, the inhibition was -4.44% (inactive).
The same measure for `COC(=O)C1=NN(c2ccccc2)C2C(=O)N(c3ccccc3OC)C(=O)C12` (stereo not given): 21% (inactive); for `CCN(CC(=O)NC(=O)NCc1ccccc1)Cc1nc2ccccc2c(=O)[nH]1`: -1.22% (inactive).
With `COc1ccc(Cl)cc1C(=O)NNC(=S)NC(=O)/C=C/c1ccco1`, the inhibition was 5.35% (inactive).
Under `Cc1ccc(C(=O)/C=C/Nc2ccc(S(=O)(=O)Nc3onc(C)c3C)cc2)cc1` stands 21.6% (inactive); under `COc1ccc2c(c1)C(=O)CC(c1ccccc1)O2` (stereo not given), 0.86% (inactive).
Consider `O=C(CSc1ccc(/C=N/NC(=O)c2cccc(F)c2)o1)Nc1ccccc1`, for which the inhibition was 33.1% (active).
Under `CC1C=CCC2C(=O)N(c3cccc(C(=O)N4CCCCCC4)c3)C(=O)C12` (stereo not given) stands 5.39% (inactive).
The same measure for `O=C(NCc1ccccc1Cl)C1CCN(c2ncnc3c2nc2n3CCCCC2)CC1`: -11.1% (inactive); for `COC(=O)c1c(-c2ccsc2)oc2ccc(-c3cc(OC)c(OC)c(OC)c3)cc12`: 10.3% (inactive); for `CC1C(=O)Nc2ccccc2N1C(=O)c1c(F)cccc1F` (stereo not given): -1.38% (inactive).
As for `Cc1ccc(NC(=O)CS(=O)CC(=O)N(c2ccccc2)C(C)C(=O)NC2CCCC2)cc1` (stereo not given), the inhibition is 7.17% (inactive).
Under `O=C(Nc1nnc(S(=O)(=O)N2CCCCCC2)s1)c1cccc(Br)c1` stands 16.8% (inactive).
As for `CC(C)c1ccc(S(=O)(=O)N2CCN(C(=O)CN3C(=O)NC(C)(c4ccccc4)C3=O)CC2)cc1` (stereo not given), the inhibition was -2.79% (inactive).
Under `NS(=O)(=O)c1ccc(CNC(=O)c2ccc(Cl)cc2[N+](=O)[O-])cc1` stands -1.13% (inactive); under `CCN(/N=C/c1ccccc1)c1cc(=O)n(C)c(=O)[nH]1`, 36.7% (active); under `CCOC(=O)N1CCN(C(=O)CSc2nnc(-c3c[nH]c4ccccc34)n2CCOC)CC1`, 21.3% (inactive).
The same measure for `CC(C)CN(C(=O)COC(=O)c1ccc2ccccc2c1)c1c(N)n(Cc2ccccc2)c(=O)[nH]c1=O`: 2.15% (inactive); for `CCC1Sc2ccc(S(=O)(=O)CCC(=O)NCc3cccs3)cc2NC1=O` (stereo not given): 10% (inactive); for `CCOc1nc(OCC)nc(-n2cc(-c3ccccc3)nn2)n1`: -5.88% (inactive).
Take `COc1ccc(OC)c(-n2cc3c(=O)n(C)c(=O)n(C)c3c2)c1`: the inhibition was 17.5% (inactive).
Under `CCc1nnc(NC(=O)/C=C/c2ccc(C)o2)s1` stands 40.7% (active).
Under `COc1cc(/C=C/C(=O)OCC(=O)N2CCOCC2)ccc1OCC#N` stands 5.68% (inactive); under `Cc1ccc(-n2c(SCC(=O)NCCC3=CCCCC3)nc3n[nH]c(C)c3c2=N)cc1Cl`, -1.52% (inactive); under `O=C1CSC(=S)N1/N=C/c1ccc(O)c([N+](=O)[O-])c1`, 1.6% (inactive).
Under `CCOc1ccc(/C=N\NC(=O)c2c(C)nc3cc(C)ccn23)cc1` stands 21.5% (inactive); under `Cc1cccc(N2O[C@H]3C=CC2CCCC3)n1`, -10.9% (inactive).
On to `Cc1cc(NCc2ccco2)n2c(nc3ccccc32)c1C#N`, for which the inhibition is 8.76% (inactive).
On to `Cc1cc2nc(-c3ccc(NC(=O)c4cccnc4)cc3)oc2cc1C`, for which the inhibition was 34.4% (active).
Consider `CSc1ccc(/C=N/NC(=O)c2cccc(Cl)c2)cc1`, for which the inhibition is 31.8% (active).
The same measure for `O=C(NCCCNC(=O)c1ccccc1Cl)c1cnccn1`: -2.33% (inactive); for `CC(C)[C@H](NC(=O)c1ccccc1F)C(=O)Nc1cccc(S(=O)(=O)N2CCOCC2)c1`: -3.11% (inactive); for `Cc1ccc(-c2csc(C(C#N)=C(O)CN3CCN(C(=O)c4ccco4)CC3)n2)cc1`: 21.6% (inactive).
Consider `COc1ccc(/C=C/C(=O)NC(=S)N2CCCC(C(N)=O)C2)cc1` (stereo not given), for which the inhibition was 48.8% (active).
The same measure for `COc1ccc(CN(C)C(=O)c2cc(-c3ccc(C)cc3C)nc3ccccc23)c(OC)c1OC`: 0% (inactive); for `CCn1nc(NC(=O)c2ccco2)c2cc3ccc(C)cc3nc21`: -4.08% (inactive); for `O=C(O)/C=C\C(=O)Nc1ccc(OCc2ccccc2)cc1`: 5.18% (inactive).
The same measure for `CCOc1cc(/C=C2\SC(N3CCCC(C)C3)=NC2=O)ccc1O` (stereo not given): 14.5% (inactive); for `CC(C)CC1C(=O)N(Cc2cn(Cc3ccco3)nn2)CCS(=O)(=O)N1Cc1ccc(-c2ccc(Cl)c(Cl)c2)cc1` (stereo not given): -1.42% (inactive).
Under `CC1=NNC(=O)C1CCC(=O)N/N=C\c1cccc(Cl)c1` (stereo not given) stands -3.82% (inactive).
With `COc1ccccc1C(=O)N/C(=C/c1ccco1)C(=O)Nc1ccc(C(=O)O)cc1`, the inhibition was 1.49% (inactive).
The same measure for `CNC(=S)N/N=C/c1cn(Cc2ccc(C)cc2)c2ccccc12`: 37% (active).
As for `CC(C)NS(=O)(=O)c1ccc(NC(=O)c2cccnc2)cc1`, the inhibition is -0.48% (inactive).
`Cc1cc(C)cc(OCC(=O)NNC(=O)c2cc3ccccc3oc2=O)c1`: the inhibition is 11.9% (inactive).
